# Source: PubChem BioAssay (NCI)
# About 79,000 compounds went through this panel and 15% of them were active in at least one assay; those are over-represented in the sample as a whole. Values without a mark were called inactive. The source made the active and inactive calls. No stated cut-off is given here; in the data, active means growth inhibition above about 70%; inactive means the rest.
# How the values were obtained:
# [1] = NCI Yeast Anticancer Drug Screen. Data for the rad50 strain (AID 155);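 further: 0% = growth of vehicle-only cultures of the same strain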; details: S. cerevisiae rad50 strain growth inhibition; at 50.0 µM; active compounds read high
# Procedure, shortened: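 Vehicle-treated cultures provide the reference for the growth inhibition reported for compound-exposed, repair-deficient yeast.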
# [2] = NCI Yeast Anticancer Drug Screen. Data for the mec2-1 strain (AID 157); details: S. cerevisiae mec2-1 strain, at 50.0 µM, active compounds read high
# Procedure, shortened: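 Mutant yeast (mec2-1) grown with compound; growth inhibition relative to vehicle control reported.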
# [3] = NCI Yeast Anticancer Drug Screen. Data for the sgs1 mgt1 strain (AID 161);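 further: 0% = growth of cultures given vehicle only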; details: S. cerevisiae sgs1 mgt1 strain, at 50.0 µM, active compounds read high
# Procedure, shortened: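 Compounds are added to genetically altered yeast, and growth is compared with cultures given vehicle alone to give percent inhibition.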
# [4] = NCI Yeast Anticancer Drug Screen. Data for the cln2 rad14 strain (AID 165);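 further: 0% = growth equal to vehicle treated cultures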; details: S. cerevisiae cln2 rad14 strain, at 50.0 µM, active compounds read high
# Procedure, shortened: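 Readout is yeast growth inhibition versus vehicle-treated controls, using a strain with cln2 and rad14 alterations exposed to compound.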
# [5] = NCI Yeast Anticancer Drug Screen. Data for the bub3 strain (AID 167); details: S. cerevisiae bub3 mutant strain, at 50.0 µM, active compounds read high
# Procedure, shortened: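 Mutant yeast screening strain plus compound; vehicle-treated cultures serve as the 0% inhibition reference.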
# [6] = NCI Yeast Anticancer Drug Screen. Data for the mlh1 rad18 strain (AID 175); details: S. cerevisiae mlh1 rad18 strain growth inhibition; at 50.0 µM; active compounds read high
# Procedure, shortened: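 Genetically defined yeast (DNA repair-deficient) exposed to compounds; growth inhibition determined relative to vehicle.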
SMILES,growth inhibition [1],growth inhibition [2],growth inhibition [3],growth inhibition [4],growth inhibition [5],growth inhibition [6]
Cc1nnc(-c2ccccc2)s1,15.1%,12.3%,-3.2%,12.1%,-10.6%,-7.45%
O/N=C1/COC(C(F)(F)F)(C(F)(F)F)C1,-14.3%,-25.4%,-16.9%,-38.2%,-5.7%,-45.5%
CCn1cc(C(=O)O)c(=O)c2ccc(-c3ccncc3)cc21,3.35%,8.7%,5.75%,-7.85%,17%,11.4%
Cc1ccc(NC(=S)Nc2ccccc2C)nc1,5.95%,9.35%,27.9%,13.1%,2.6%,18.9%
CC1=N[C@](C)(C2CC3C=CC2C3=O)COC1=O (stereo partly specified),-15.5%,-18.5%,-27%,-1.9%,-11.6%,-5.45%
O=C(Cn1c2c(c3ccccc31)CCCC2)N1CCOCC1,-19.3%,-29.4%,-14.1%,5.15%,-23.8%,-19.6%
O=[N+]([O-])c1ccc(C2ON=C(c3ccccc3)N2C23CC4CC(CC(C4)C2)C3)cc1 (stereo unspecified),-12.6%,-9%,-6.1%,25.5%,-6.5%,-28.4%
COc1ccc(NC(C)=O)cc1Br,-12.8%,-40.5%,-11.1%,-16.8%,-17.6%,-20.9%
CS/C(=N/S(=O)(=O)c1ccccc1)NNC(=S)Nc1ccc(C(C)C)cc1,14%,-12.6%,27.2%,22.6%,28.3%,25.9%
NCC1CCC(C(=O)O)CC1 (stereo unspecified),-14.4%,-9.35%,-10%,-20.9%,-24.9%,-21.6%
O=C(O)CCC(=O)NNc1nc2ccccc2s1,22.1%,2%,29.1%,19.8%,-13.2%,44.4%
COc1cc(CNc2nc3c(NC(C)=O)cc(C(F)(F)F)cc3nc2-c2ccccc2)cc(OC)c1OC,-16.1%,-15.8%,-32.3%,-4.35%,10.8%,-10.3%
CC(C)CN(CC(C)C)C(=O)c1ccc([N+](=O)[O-])cc1,-7.3%,22.8%,16.9%,-26.2%,38.1%,20.9%
NC(=O)C(F)(F)C(F)(F)C(N)=O,-28.1%,-16.8%,-15%,-51.6%,3.25%,-1.9%
COc1cc(/C=C/C(=O)OCCc2ccccc2)ccc1O,74.8% (active),82% (active),90.2% (active),89% (active),90.1% (active),61%
O=C1CCCCC1N1CCCCC1 (stereo unspecified),-4.95%,-14.7%,10.8%,2.65%,-1.3%,0%
NC(=O)N/N=C(/CC1C(=O)Oc2ccccc21)c1ccccc1O (stereo unspecified),-8.35%,-4.7%,-9.7%,-14.3%,-24.9%,14%
CCCCCc1ccccc1OCC1CO1 (stereo unspecified),6.75%,-9.15%,-17.6%,11.6%,5.1%,27.2%
O=[N+]([O-])c1cccc(-c2cc3ccccn3c2)c1,28.9%,7%,13.8%,5.6%,-1.95%,6.85%
COC(=O)c1cc2cccn2cn1,-5.9%,-11.3%,-13.2%,-27.4%,-27.9%,-8.85%
COc1ccc2c3c([nH]c2c1)CCN(CCCC(=O)c1ccc(F)cc1)C3,-8.15%,-4%,42.6%,31.1%,45.2%,1.8%

SMILES,growth inhibition [1],growth inhibition [2],growth inhibition [3],growth inhibition [4],growth inhibition [5],growth inhibition [6]
Cc1ccccc1NC(=O)CC(=O)n1nc(-c2ccccc2)c(N=Nc2ccc([N+](=O)[O-])cc2)c1-c1ccccc1,46.4%,10.4%,56%,30.9%,52.8%,42.9%
ON(Cc1ccccc1)Cc1ccccc1,-3.95%,-26.9%,12.9%,12.8%,9.5%,-19.1%
CCOC(=O)CC1C(C)C(C)NC(C)C1C (stereo unspecified),-1.85%,-24.3%,-20.2%,12.1%,2.95%,5.75%
OCC1CC2c3ccccc3C1c1ccccc12 (stereo unspecified),-12%,-22.1%,-12.1%,-0.05%,-28.4%,-6.75%
CCOC(=O)C(CC)(C(=O)OCC)C(C)C,15.6%,30.4%,-17.9%,-28.1%,-9.95%,-6.8%
CCOC(=O)/C(=C/n1c(=S)[nH]c2ccc([N+](=O)[O-])cc21)C(=O)c1ccccc1,-7.55%,-44.8%,-12.9%,-1.35%,-16.7%,-4.65%
COC1=C(C)C(=O)C2=C(C1=O)C1C3CC4=C(C(=O)C(OC)=C(C)C4=O)C(CNC(=O)C(C)O)N3C(C#N)C(C2)N1C (stereo unspecified),15.9%,0.85%,8.9%,32.8%,-3.45%,41.5%
O/N=C1\CCn2cccc21,-12.1%,15.1%,-18.2%,0.25%,19.4%,-11.2%
C[N+](C)(C)C1(Cc2ccccc2)c2ccccc2-c2ccc(Cl)cc21 (stereo unspecified),29.1%,4.85%,21.2%,-15.8%,-6.8%,5.9%
O=c1cc[nH]c2cc(C(F)(F)F)ccc12,-26.4%,-39%,-16.7%,10.1%,-25.9%,-34%
COc1ccc(C2=CCCCc3cc(O)c(OC)cc32)cc1,93.9% (active),96.7% (active),97.2% (active),79.8% (active),98.1% (active),97.2% (active)
O=C1CCC2(O1)c1ccc(O)cc1Oc1cc(O)ccc12,1.05%,-24.1%,-17.4%,-3.9%,7.6%,-7.3%
CC(C)CCCC(C)C1CCC2C3CC=C4CC(C(=O)O)CCC4C3CCC12C (stereo unspecified),26.8%,21.6%,14.1%,21.2%,-3.5%,22.6%
COc1ccc([N+](=O)[O-])cc1NC(=O)c1ccc(Cl)cc1,12%,29.7%,35.6%,16.9%,28%,34.8%
NC(CC(=O)O)C(=O)OCc1cccc(N=Nc2ccccc2)c1 (stereo unspecified),7.8%,-8.35%,-7.2%,-3.2%,-2.4%,4.3%
CNC(=O)c1ccc(C(=O)NC)cc1,-19.1%,-26.1%,-42.9%,3.95%,-41.9%,-1.75%
Oc1cccc(CCc2ccccn2)c1,-2.45%,0.85%,-11.3%,-24.3%,-3.85%,-4.05%
Cc1ccc2occ(/C=N/NC(N)=S)c(=O)c2c1,-11.4%,-2.7%,12.3%,0.6%,1.2%,0.8%
COc1ccc(N=Nc2c(C)nn(C(=O)c3ccncc3)c2C)cc1,-21.9%,-3.75%,13.4%,-1.2%,11.4%,-10.1%
O=c1[nH]c2cc(Cl)ccc2nc1/C(=N\Nc1ccccc1)C(O)c1ccc(Cl)c(Cl)c1 (stereo unspecified),11.6%,-4.8%,-9.55%,24.4%,17.1%,19%
